The text below walks through data of PubChem BioAssay AID2163 (National Center for Advancing Translational Sciences (NCATS), 2009).

Each structure is given as a SMILES string. This is one part of the list. The source made the active and inactive calls.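 Rule for the calls: active = compounds that slowed 12-hLO product formation enough to yield a measured IC50 potency; inactive = the rest.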

In the experiment the target is Polyunsaturated fatty acid lipoxygenase ALOX12 (Homo sapiens) (UniProt P18054). In words: Cuvette-Based Assay for Inhibitors of 12-hLO (12-human lipoxygenase): 8HQ Series - Round 1. As to conditions: purified 12-hLO, cuvette UV 234 nm product formation. As to the method: Assay Provider: Holman, T.R., University of California, Santa Cruz Screening Center PI: Austin, Christopher P. Screening Center: NIH Chemical Genomics Center The enzyme activity of 12-hLO was determined by a direct measurement of product formation by monitoring the absorbance at 234 nm in a 2 mL cuvette. IC50 values of inhibitors were obtained by measuring the enzymatic rate at a variety of concentrations (Carroll et al, Segraves et al).
Polyunsaturated fatty acid lipoxygenase ALOX12 (Homo sapiens), sequence (P18054 whole entry, looked up): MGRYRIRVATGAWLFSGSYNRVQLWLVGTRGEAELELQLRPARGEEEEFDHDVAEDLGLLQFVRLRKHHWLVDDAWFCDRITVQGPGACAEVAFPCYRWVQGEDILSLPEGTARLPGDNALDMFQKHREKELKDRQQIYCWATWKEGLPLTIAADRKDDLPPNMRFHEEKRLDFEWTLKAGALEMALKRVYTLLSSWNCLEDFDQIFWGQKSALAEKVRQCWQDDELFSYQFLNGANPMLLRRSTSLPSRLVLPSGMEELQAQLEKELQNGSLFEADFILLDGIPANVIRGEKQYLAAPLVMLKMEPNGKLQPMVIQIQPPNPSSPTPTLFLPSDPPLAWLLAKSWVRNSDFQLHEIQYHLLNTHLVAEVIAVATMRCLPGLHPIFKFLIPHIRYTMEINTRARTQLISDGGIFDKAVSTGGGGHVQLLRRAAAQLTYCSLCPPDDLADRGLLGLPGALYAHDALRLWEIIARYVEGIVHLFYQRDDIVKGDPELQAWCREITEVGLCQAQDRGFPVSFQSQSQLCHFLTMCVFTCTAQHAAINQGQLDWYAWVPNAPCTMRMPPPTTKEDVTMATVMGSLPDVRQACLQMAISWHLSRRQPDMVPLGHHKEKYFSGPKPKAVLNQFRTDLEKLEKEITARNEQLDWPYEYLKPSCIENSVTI
For control experiments, 2 mL of substrate buffer (10 uM arachidonic acid / 25 mM HEPES / 0.01% (v/v) Triton X-100, pH 8.0) was aliquoted in a cuvette with a magnetic stir bar. After equilibrium was ensured, an aliquot of inhibitor solvent was added (DMSO), and equilibrium was once again assured. The reaction was started by adding enzyme to the cuvette and the reaction was followed until completed. The inhibition experiments were performed as above, except the actual inhibitory compound was added instead of vehicle. To achieve an IC50, typically 5 concentrations of the inhibitor were studied. If the inhibitor concentration was constant, then five different reaction volumes were used. […] 3; No change in absorbance ensured. […] 5; No change in absorbance ensured. […]
Take `CC(=O)NC(c1cccs1)c1cc(Cl)c2cccnc2c1O` (stereo unspecified): the Potency was 1000 nM (active).
